Source: PubChem
Rows were chosen to be rich in hits. Some 1.4% of all compounds tested hit in one or more screens of this group.
PGE2 EP2 inh: human EP2 receptor antagonists, primary screen, TR-FRET cAMP, C6 glioma cells; Prostaglandin E2 receptor EP2 subtype (Homo sapiens), P43116; C6 glioma cells expressing human EP2; cells stimulated with saturating PGE2; inhibition, % at 25 µM; hit rate 0.52% among 260,000; AID 1422, 2008;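 active means percent inhibition above 40 after rounding to a whole number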;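 further: rat C6 glioma host cells with rolipram phosphodiesterase inhibitor present; the protocol text gives 20 µM as final concentration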
EP2 modulator: EP2 receptor modulators, cAMP readout, primary screen, cell-based, HTRF cAMP, PGE2 stimulation; Prostaglandin E2 receptor EP2 subtype (Homo sapiens), P43116; EP2-expressing cells, cAMP HTRF FRET, PGE2 co-stimulation; induction, % at 25 µM; hit rate 0.83% among 260,000; AID 940, 2007;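 active means compounds whose cAMP rise, as percent of the full-agonist control response, exceeds 60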;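 further: rat C6 glioma line stably carrying human EP2 under a CMV promoter; the protocol text gives 20 µM as final concentration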
Furin inh: human furin inhibitors, primary screen, biochemical, fluorescence intensity; P09958; purified furin, fluorogenic substrate cleavage; inhibition, % at 20 µM or 30 µM; hit rate 0.061% among 220,000; AID 463115, 2010; in the data active means inhibition above about 25%
Target sequence (P09958 108-714 limits assumed): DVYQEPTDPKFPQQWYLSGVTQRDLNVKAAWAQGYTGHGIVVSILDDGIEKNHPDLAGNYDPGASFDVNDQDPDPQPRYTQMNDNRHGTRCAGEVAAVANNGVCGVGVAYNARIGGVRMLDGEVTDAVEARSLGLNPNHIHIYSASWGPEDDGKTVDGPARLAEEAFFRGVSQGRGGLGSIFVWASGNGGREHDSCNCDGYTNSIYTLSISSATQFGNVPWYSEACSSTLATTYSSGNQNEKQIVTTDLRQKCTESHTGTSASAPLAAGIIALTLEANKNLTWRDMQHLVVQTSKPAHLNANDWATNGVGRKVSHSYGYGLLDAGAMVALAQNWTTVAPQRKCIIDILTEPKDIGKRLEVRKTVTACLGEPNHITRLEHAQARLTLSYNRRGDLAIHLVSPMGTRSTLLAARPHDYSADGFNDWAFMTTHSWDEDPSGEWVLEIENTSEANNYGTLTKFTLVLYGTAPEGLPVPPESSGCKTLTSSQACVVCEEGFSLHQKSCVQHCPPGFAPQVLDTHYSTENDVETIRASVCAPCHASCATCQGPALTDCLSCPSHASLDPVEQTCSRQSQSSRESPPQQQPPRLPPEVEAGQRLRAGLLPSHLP
Pf gametocyte: late stage P. falciparum gametocyte viability inhibitors, primary screen, ATP luminescence, HTS. P. falciparum stage V gametocytes, 24 h. inhibition, % at 10.9 µM. hit rate 0.065% among 150,000. AID 743093, 2013;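 active means inhibition above the mean plus 3 SD of compounds within the control limits, set per campaign, cut at about 38% in these data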
HSV augment: enhancers of HSV replication in host cells, fold increase, host cell viability; HSV replication augmentation in cells; maximum fold increase; hit rate 0.005% among 220,000; AID 1956, 2009; in the data active means maximum fold increase above about 1.5; tested in PC3 cells
EP2 confirm: cAMP induction in EP2, EP4, beta2-AR and parental cells, confirmation, counter-screen for EP2 modulator project, cell-based, five parallel assays, C6 glioma, HEK293 | AID 1080, 2008 | calls only at 20 µM (by protocol) | cAMP HTRF induction; plus low (about EC15) PGE2 agonist | hit rate 47% among 1,300 | shares compounds with EP2 modulator;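 active means cAMP induction above 50% in the main assay while under 30% in all four parallel counter assays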;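 further: rat C6 glioma cells stably expressing human EP2 receptor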
Large screens that a line does not name were inactive (follow-up assays come after a bar, where shown); ! = not active in a repeat.

CCCCNc1nc(-c2ccccc2)c(C(=O)OCC)cc1C#N	EP2 modulator 65.4 | EP2 confirm active
Cc1ccccc1Cn1c(C(=O)OC(C)C)cc2c1ccn2C	none (no result: Pf gametocyte)
Cc1noc(C)c1CSc1nc2[nH]ncc2c(=O)n1-c1ccccc1	none
Cc1ccccc1N=C1SCC(=O)N1Cc1ccccc1	EP2 modulator 67 (no result: Pf gametocyte) | EP2 confirm active
CCCCOc1ccc(-c2c(C(=O)Nc3ccccc3)c(C)[nH]c(=S)c2C#N)cc1	EP2 modulator 72.8 | EP2 confirm inactive
O=C(CSc1nc(-c2ccco2)cc(C(F)(F)F)n1)NCc1ccc(F)cc1	none (no result: Furin inh, Pf gametocyte, HSV augment)
CC1=CC(C)(C)N(C(=O)c2ccccc2)c2ccccc21	EP2 modulator 72 | EP2 confirm inactive
CCCN(CCC)CCCNC(=O)CCNS(=O)(=O)c1ccc(Br)cc1	none
Cc1noc(C)c1CSc1nc2ccccc2c(=O)n1-c1ccc(F)cc1F	none (no result: PGE2 EP2 inh, HSV augment) | EP2 confirm active
CC(C)N(Cc1nc(-c2ccccc2)no1)S(=O)(=O)c1ccccc1	none (no result: Pf gametocyte)
CCOc1ccc(OCCOCCOc2ccccc2Cl)cc1	none
CC(Sc1cnc2ccccc2n1)C(=O)O (centres undefined)	EP2 modulator 68 (no result: Pf gametocyte) | EP2 confirm inactive
CC(C)OC(=O)c1c(NC(=O)c2ccco2)sc2c1CCCCC2	none | EP2 confirm inactive
FC(F)(F)c1nc(=S)c2ccccc2[nH]1	EP2 modulator 71 (no result: Pf gametocyte, HSV augment) | EP2 confirm inactive
Cc1sc2ncnc(SCC(=O)NNC(=O)Cc3ccccc3)c2c1C	none (no result: Furin inh, Pf gametocyte, HSV augment)
CCCCNCC(=O)Nc1sc(C)c(C)c1C(=O)OCC	none (no result: Pf gametocyte) | EP2 confirm inactive
O=C(O)c1cc(-c2cccc([N+](=O)[O-])c2)nc2ccccc12	none
Cc1cc(N)c2cc(NC(=O)/C=C/c3ccccc3Cl)ccc2n1	none (no result: Pf gametocyte)
c1ccc(-c2csc3ncnc(N4CCc5ccccc5C4)c23)cc1	EP2 modulator 71.8 | EP2 confirm active
C=CCn1c(-c2ccc(OC)cc2)nc2ccccc21	none (no result: Pf gametocyte)
Cc1scc(-c2n[nH]c(=S)n2Cc2ccccc2)c1C	none (no result: Pf gametocyte) | EP2 confirm inactive
Cc1ccc2c(c1)N(CC(=O)N1CCCC1)C(=O)C(C)O2 (centres undefined)	none (no result: PGE2 EP2 inh, EP2 modulator, Furin inh, HSV augment)
CC(C)OC(=O)c1c(NC(=O)c2cccs2)sc2c1CCCC2	none (no result: Pf gametocyte) | EP2 confirm active
CC1(C)Oc2ccc(C(=O)N3CCOCC3)cc2N(CC(=O)N2CCOCC2)C1=O	EP2 modulator 73.7 | EP2 confirm inactive
C=CCSc1nc(N(CC)CC)c2sccc2n1	EP2 modulator 67 | EP2 confirm inactive
Cc1ccc(C(=O)C2=C(O)C(=O)N(CCCn3ccnc3)C2c2ccc(OC(C)C)cc2)o1 (centres undefined)	EP2 modulator 65.1 (no result: Pf gametocyte) | EP2 confirm inactive
COC(=O)c1c(NC(=O)Cc2cccs2)sc(C)c1C	none (no result: Pf gametocyte) | EP2 confirm inactive
O=C1c2nc3cc(-c4ccccc4)[nH]n3c(=O)c2CN1Cc1ccccc1	none (no result: Pf gametocyte)
CCCc1c(C)c2cc(Cl)c(O)cc2oc1=O	none (no result: Furin inh, Pf gametocyte, HSV augment)
O=C(O)CCCCCCCCCCCc1ccccc1	EP2 modulator 78 (no result: Pf gametocyte) | EP2 confirm active
Brc1ccc(Cn2c(-c3cncs3)nc3ccccc32)cc1	EP2 modulator 69.8 | EP2 confirm inactive
O=c1n(Cc2ccccc2F)c2ccccc2n1Cc1ccccc1F	EP2 modulator 77.5 (no result: Pf gametocyte) | EP2 confirm active
C1=C(c2ccccc2)Nc2ccccc2N=C1c1ccccc1	EP2 modulator 66.2 (no result: Pf gametocyte) | EP2 confirm active
O=c1cc(N2CCCCC2)c(-c2ccccc2)nn1Cc1ccc(Cl)cc1	none
CCOC(=O)c1c(NC(=O)CC(C)C)sc(C(C)=O)c1C	none | EP2 confirm inactive
CCCN1C(=O)/C(=C2/C=Cc3ccccc3N2CC)SC1=S	none
COc1ccc(N2CCN(c3nc4c(c(=O)n(C)c(=O)n4C)n3Cc3ccccc3)CC2)cc1	EP2 modulator 69 (no result: Pf gametocyte) | EP2 confirm inactive
Cc1ncc(-c2ccncc2)c(C2CCCN(C(=O)c3cnn(C(C)C)c3)C2)n1 (centres undefined)	none (no result: PGE2 EP2 inh, Furin inh, Pf gametocyte, HSV augment)
N#Cc1c(NC(=O)CSc2nnc3c(n2)[nH]c2ccc(F)cc23)sc2c1CCCC2	none (no result: Furin inh, Pf gametocyte, HSV augment)
COc1ccc(-c2cc(-c3cccs3)nc3sc(C#N)c(N)c23)cc1	none
CCOC(=O)c1cc2sc(C)cc2n1C(C)C(=O)OCC (centres undefined)	EP2 modulator 64.9 (no result: Pf gametocyte) | EP2 confirm inactive
Cc1nc(N(C)C)c2sc(=S)n(Cc3ccccc3)c2n1	EP2 modulator 75.9 | EP2 confirm active
Cc1ccc(CN2C(=O)/C(=C\c3ccc(C(=O)NCc4cccnc4)cc3)Oc3ccccc32)cc1	EP2 modulator 85.2 | EP2 confirm active
Cc1ccc(C(=O)Nc2sc(C)c(C)c2C(=O)c2ccccc2)cc1	none
CC(C)(C)c1cc(C(=O)N2CCC3(CC2)NC(=O)c2ccccc2O3)n[nH]1	none (no result: Furin inh, Pf gametocyte, HSV augment)
CCCOc1ccccc1Cn1c(=O)oc2ccc(C)cc21	EP2 modulator 83.9 (no result: Pf gametocyte) | EP2 confirm active
COc1cc2c(cc1OC)CN(c1ccc(-c3ccccc3OC)nn1)CC2	EP2 modulator 65.2! (no result: Pf gametocyte) | EP2 confirm inactive
CCCCCC1C(=O)CCC1CC(=O)O (centres undefined)	none (no result: Furin inh, Pf gametocyte, HSV augment)
O=C(c1ccco1)N1CCN(S(=O)(=O)c2ccc3c(c2)OCCO3)CC1	none (no result: Pf gametocyte)
c1ccc(Cc2nc3ccccc3n2Cc2ccccc2)cc1	EP2 modulator 75.2 | EP2 confirm active
O=C(c1ccccc1)N1CCN(S(=O)(=O)N2CCCCC2)CC1	none
Cc1cccc(N=N/C(=C\O)C(=O)c2ccc(Br)cc2)c1	EP2 modulator 97 (no result: HSV augment) | EP2 confirm active
CCOc1ccc(Cc2nc(-c3nonc3N)no2)cc1OCC	none (no result: PGE2 EP2 inh, HSV augment)
CC(C)CCn1c(Oc2ccc(Cl)cc2)nc2c1c(=O)n(C)c(=O)n2C	EP2 modulator 72.9 (no result: Pf gametocyte) | EP2 confirm active
COC(=O)c1cc2ccsc2n1Cc1nc(-c2ccc(OC)cc2)oc1C	none
O=c1c2ccccc2c(=O)n(Cc2ccccc2)n1Cc1ccccc1	EP2 modulator 66 | EP2 confirm active
O=C(Cc1ccc(Cl)cc1)NNS(=O)(=O)c1ccc([N+](=O)[O-])cc1	none
Cc1ccc(SC(c2ccc(C)cc2)C(Cn2cncn2)C(=O)c2ccccc2)cc1 (centres undefined)	none (no result: Pf gametocyte)
CCn1c2ccc(Cl)cc2c2nc3ccccc3nc21	none | EP2 confirm active
O=c1cc(N2CCCCC2)c(-c2ccccc2)nn1Cc1c(Cl)cccc1Cl	EP2 modulator 80 (no result: HSV augment) | EP2 confirm active
COC(=O)c1c(NC(=O)Cc2cccs2)sc2c1CCCC2	none | EP2 confirm inactive
Cc1ccc2cccc(NC(=O)c3ccc(Br)o3)c2n1	EP2 modulator 87.3 | EP2 confirm active
NC(=O)CNc1n[nH]c(=S)[nH]c1=O	none (no result: Pf gametocyte)
